In all, about 260,000 compounds went through this assay and about 890 (0.34%) were called active. Another 1% or so got no clear call; they are omitted. Calls come from the whole dose curve; as a rule, active = well fitted activation curve with a large enough effect; inconclusive = small, poorly fitted or top-dose-only effect; inactive = no such curve, though single readings can be large or run the other way. Shown is part of a subset that was picked to be rich in actives.
target: Pyruvate kinase PKM (Homo sapiens) (UniProt P14618); assay: qHTS Assay for Activators of Human Muscle isoform 2 Pyruvate Kinase; details: purified PKM2, Kinase-Glo ATP luminescence; Potency: activation; series mostly up to 57.5 µM; activation: at the top concentration; note: nearly all actives have a fitted effect of over 55% in size
Sequence (P14618 whole entry, looked up, canonical isoform): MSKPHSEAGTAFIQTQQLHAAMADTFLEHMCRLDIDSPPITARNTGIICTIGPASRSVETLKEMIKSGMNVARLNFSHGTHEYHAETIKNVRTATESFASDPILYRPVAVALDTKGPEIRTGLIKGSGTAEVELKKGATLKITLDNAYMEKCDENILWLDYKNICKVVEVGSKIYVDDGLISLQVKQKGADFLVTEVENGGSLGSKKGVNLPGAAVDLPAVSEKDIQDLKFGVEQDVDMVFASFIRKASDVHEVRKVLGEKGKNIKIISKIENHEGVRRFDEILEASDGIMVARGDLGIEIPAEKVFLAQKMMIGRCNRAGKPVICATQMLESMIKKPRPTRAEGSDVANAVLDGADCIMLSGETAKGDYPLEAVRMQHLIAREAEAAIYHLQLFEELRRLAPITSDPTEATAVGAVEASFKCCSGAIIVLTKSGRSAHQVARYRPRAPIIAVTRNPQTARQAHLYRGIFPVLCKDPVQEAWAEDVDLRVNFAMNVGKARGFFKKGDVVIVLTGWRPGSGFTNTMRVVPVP
Description: NIH Chemical Genomics Center [NCGC] Matthew G. Vander Heiden, M.D., Ph.D. [Harvard Medical School, 77 Avenue Louis Pasteur, Boston, MA 02115] MLPCN Grant: 1 R03 MH085679-01 NCGC Assay Overview: Human pyruvate kinase muscle 2 (hPK-M2) enzyme was supplied as a highly purified (>95% pure) preparation from Harvard Medical School and assayed for its ability to generate ATP from ADP using phosphoenolpyruvate (PEP) as a substrate. ATP generation was detected in a coupled reaction by luciferase-mediated luminescence, an ATP-dependent process. […] The enzyme was assayed at an intermediate level of activity to screen for both inhibitors and activators.
NCGC Assay Protocol Summary: Three uL of substrate mix (at r.t.) in assay buffer (50 mM Imidazole pH7.2, 50 mM KCl, 7 mM MgCl2, 0.01% Tween 20, 0.05% BSA) was dispensed into white solid bottom 1,536 well microtiter plates so that the final concentrations of substrates in the assay were 0.1 mM ADP and 0.5 mM PEP. 23 nL of compound were delivered by a pin tool and 1 uL of enzyme mix in assay buffer (4 degree Celsius) was added. Plates were incubated at room temperature for 1 hour. Two uL of detection mix (Kinase-Glo, Promega; at 4 degree Celsius protected from light) was added and luminescence read by a ViewLux (Perkin Elmer) at 5 second exposure/plate. Data were normalized to the uninhibited and AC100 inhibition (no enzyme). To monitor activation, the first column contained a titration of the activator, NCGC00031955-01 (16-point 1:2 dilutions in duplicate starting at 57 uM) and the first 16 rows of column 4 contained 57 uM of NCGC00031955-01.
% is set by controls: 0 for no effect and ±100 for the full control effect; potency is the fitted concentration of half-maximal effect.

Row | SMILES | activation | Potency
1 | Cc1nc2ccccc2c(=O)n1-c1ccc(Cl)cc1Cl | -0.0497% [at 11.5 µM, 0% is enzyme alone, no compound] (inactive) | 
2 | CCCCn1c(=O)c(C(=O)Nc2ccccc2Cl)c(O)c2ccccc21 | 0.939% (inactive) | 
3 | CN(C)C(=O)Oc1ccc(NC(=O)N2CCOCC2)cc1 | 1.13% (inactive) | 
4 | O=c1c2ccccc2nc(-c2ccco2)n1-c1ccc(Br)cn1 | 6.38% (inactive) | 
5 | O=c1c2ccccc2nc(/C=C/c2ccco2)n1-c1ccccc1O |  | 3.98 µM (active)

Reference: PubChem BioAssay AID1631 (National Center for Advancing Translational Sciences (NCATS), 2009)
